High-throughput results as filed in PubChem BioAssay.
Sampled rows, rich in hits. Any-hit rate of the full collection: about 3.8%.
Nrf2 block: Nrf2 pathway inhibition | A549 ARE-Fluc reporter, luciferase luminescence, 18-24 h | Potency, µM (highest dose often 46 µM), without a hit: top-dose activity change, negative = inhibition, most hits filed as inhibitors | 360,000 tested, 2.1% active | AID 504444; further: on the % scale 0 is the no-effect control and ±100 the full control effect; nearly all actives have a fitted effect of over 60% in size
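Reporter: ARE-Fluc in A549. Exposure: 18-24 h, 37 °C, 5% CO2, 5% FBS OPTI-MEM. Readouts: fluorescent cytotoxicity (CellTiter-Fluor), then luminescent Nrf2 signal after BugLite.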
TGFb inhibitor: inhibitors of TGF-b signaling; HepG2 CAGA-GFP TGF-b/SMAD3 reporter, GFP fluorescence, 18 h; TGF-beta stimulated, 500 pg/mL final; Potency, µM (titrated, usually from 46.1 µM), for inactives: at the top dose activity, negative = inhibition, most hits filed as inhibitors; 410,000 tested, 1.2% active; further: on the % scale 0 is the no-effect control and ±100 the full control effect; nearly all actives have a fitted effect of over 65% in size
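First, reporter cells (HEPG2 CAGA-GFP) rested 2 h at 37 degrees C. Next, compounds were pinned in and TGF-beta added to 500 pg/mL final. After 18 h, GFP was imaged per cell and summed per well.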
ATXN viability: cell viability loss in ATXN counter-screen; Potency, µM (titrated, usually from 56.7 µM), hits mostly cytotoxic; S2 cells (HEK-293 line with an ATXN2-luciferase reporter) viability, CellTiter-Fluor protease fluorescence, 24 h; 400,000 tested, 0.49% active; further: nearly all actives have a fitted effect of over 40% in size
ATXN2 expr inh: inhibitors of ATXN2 expression; HEK-293 ATXN2-luciferase reporter, luminescence, 24 h; Potency, µM (series often up to 57 µM), without a hit: top-dose activity change, negative = inhibition, hits mostly inhibitors; 360,000 tested, 0.72% active; AID 1745845; further: on the % scale 0 is the no-effect control and ±100 the full control effect; nearly all actives have a fitted effect of over 55% in size
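ATXN2-luciferase reporter cells (luciferase flanked by upstream and downstream ATXN2 gene portions) were treated 24 h at 37 °C with compounds at up to 57 uM. SteadyGlo luminescence gave expression; GF-AFC fluorescence gave viability.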
HepG2 viability: counter-screen for TGF-b inhibitors: cytotoxicity in HepG2 cells; HepG2 CAGA-GFP viability, ATP luminescence, 18 h; Potency, µM (titrated, usually from 46.1 µM), for inactives: top-dose activity change, negative = cytotoxicity, most hits filed as cytotoxic; 410,000 tested, 0.76% active
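CellTiter-Glo luminescence gave cytotoxicity after 18 hours at 37 degrees C. The cells were HepG2 CAGA-GFP in 1% FBS DMEM, stimulated with 500 pg/mL TGF-beta after compound addition. %Activity was normalised to no-cell wells (complete cell-killing) and DMSO (no toxicity), and curves were fitted and classified.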
A549 viability: kills or reduces viability of A549 cells in Nrf2 counter-screen; A549 ARE-Fluc cells, CellTiter-Fluor viability, 18-24 h; Potency, µM (highest dose often 46 µM), inactives show at the top dose activity change, negative = cytotoxicity, usual class: inhibitors; 390,000 tested, 0.16% active; further: on the % scale 0 is the no-effect control and ±100 the full control effect
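A549 ARE_Fluc cells in 5% FBS OPTI-MEM were exposed to compounds in concentration-response for 18-24 h at 37 deg C. Viability was read by CellTiter-Fluor fluorescence (Ex 405/Em 525) after 30 min, before the luciferase read.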
The depositor's hits bear a star; i = inactive; ? = inconclusive; / = no result shown; [ ] = remark or other dose. The call rests on the fitted dose curve; in most records, active means well fitted curve in the direction sought with a large enough effect; inconclusive means small, poorly fitted or top-dose-only effect, or another doubt; inactive means no such curve, though single readings can be large; an effect the other way counts as inactive or inconclusive. Potency means the concentration at half of the fitted maximal effect.

SMILES	Nrf2 block	TGFb inhibitor	ATXN viability	ATXN2 expr inh	HepG2 viability	A549 viability
COc1cccc(N2CCN(C(=O)c3ccc4c(Cl)c5c(nc4c3)CCCC5)CC2)c1	-11%	11µM*	?	11%	-48%	-1%
COc1ccc(NC(=O)Cc2csc(COc3cccc(C)c3)n2)cc1OC	23µM*	0%	i	-28%	-25%	2%
COc1ccc(NC(=O)c2ccc(-c3nc(CSc4ccc(C)cc4)c(C)o3)cc2)cc1Cl	23µM*	?	?	-9%	-34%	-13%
O=C(CN1C(=O)/C(=C\C=C\c2ccccc2)SC1=S)Nc1ccc(F)cc1	5%	0%	?	-5%	5%	-6%
CC(=O)c1cccc(NC(=O)C2CCN(c3ncnc4c3nc3n4CCCCC3)CC2)c1	?	18µM*	/	/	-25%	2%
COc1cccc(-c2nn(-c3ccccc3)cc2/C=C(/NC(=O)c2ccccc2)C(=O)O)c1	-15%	-2%	i	0%	-9%	-10%
CC(C)CNC(=O)Cn1c(=O)c2c(ncn2CC(C)C)n(Cc2ccccc2)c1=O	-7%	2%	i	-15%[11.3 µM]	-2%	-3%
COc1cccc(-c2nc(C(N)=O)c3[nH]c(=O)n(-c4cccc(Cl)c4)c3n2)c1OC	-1%	-1%	i	-1%	-33%	3%
CCCN1C(=O)/C(=C2/C=Cc3ccccc3N2CC)SC1=S	-28%	-9%	?	-16%[11.3 µM]	-25%	15µM*
CCc1ccc(NC(=O)CN2CCN(C3CCCCC3)C(=O)C2=O)cc1	/	1%	i	-7%	-4%	-1%
O=C(Nc1cccc(-c2nnc(-c3ccccc3)o2)c1)c1ccc(Br)o1	23µM*	?	35µM*	?	-45%	?
Cc1onc(-c2ccccc2)c1CNS(=O)(=O)c1ccccc1	10%	0%	i	-20%	11µM*	4%
O=C(Oc1ccc(Cl)c2cccnc12)N1CCOCC1	-2%	-13%	?	-26%	1%	-8%
Cc1[nH][nH]c(=O)c1C(c1c(C)[nH][nH]c1=O)c1cn(Cc2ccc(Cl)c(Cl)c2)c2ccccc12	-12%	13µM*	?	?	-19%	-2%
c1ccc(CC2CCN(C3=Nc4cccc5cccc3c45)CC2)cc1	13%	?	i	3%	13µM*	?
O=C(Nc1nnc(S(=O)(=O)N2CCCC2)s1)c1cccc([N+](=O)[O-])c1	2%	-19%	i	14%	1%	-3%
CC(C)OC(=O)n1c(=S)oc2ccccc21	14%	-13%	i	-1%	-5%	0%
CCCNC(=O)CSc1nnc(C)s1	-6%	2%	i	2%	-23%	-14%
Fc1ccc(NC(=S)Nc2ccc(Br)cc2)cc1	18µM*	?	i	-25%	-57%	?
O=C(NCCCCc1ccccc1)NC[C@@H]1CC[C@@H](Cc2ccc(-c3ccccc3)cc2)O1	?	?	i	0%	-26%	0%
CCOC(=O)C1=C(C)c2ccccc2N(C(=O)OC)C1(C)C(=O)OCC (stereo not given)	6%	13µM*	/	?	-78%	1%
CSC1=C(C#N)C(c2ccc(Cl)cc2)C2=C(CC(C)(C)CC2=O)N1 (stereo not given)	?	11µM*	?	-21%	4%	-4%
CCCCC(=O)/C=C/n1c(=S)oc2ccccc21	?	5µM*	?	?	-58%	-4%
